Experimental data published in PubChem BioAssay (EPA / NIEHS).
Values joined by “and” are separate entries in the source; they are usually repeats but may differ in a detail not shown here. Equal values may be shown once. Some structures have more than one record in an assay (separate samples or runs), and their calls can disagree. Active and inactive are the calls of the source. Rule for the calls: active = hit-call score of the fitted dose curve at least 0.9, where 1 is the maximum; inactive = score below 0.9.

Assays:
[1] = ATG_GLI_CIS: Attagene CIS-FACTORIAL HepG2 Assay for human Zinc Finger Protein GLI1 (AID 2282945); conditions: HepG2, Attagene cis-factorial reporter mRNA, GLI element; actives raise or lower the signal
Method in brief: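 Bidirectional curve fits relative to DMSO, using reporter mRNA levels from RT-PCR plus capillary electrophoresis. Cells were HepG2 transiently carrying cis-regulated reporter constructs, harvested 24 h after dosing.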

[2] = ATG_GRE_CIS: Attagene CIS-FACTORIAL HepG2 Assay for human Glucocorticoid Response Elements (GRE) (AID 2282947); conditions: HepG2 GRE cis-reporter, Attagene multiplex mRNA; actives raise or lower the signal
Method in brief: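 Multiplexed cis-reporter mRNA induction, HepG2, 24 h post-dose. RT-PCR, FAM-labelled, HpaI-digested amplicons by CE. Bidirectional fit vs DMSO.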

[3] = ATG_ISRE_CIS: Attagene CIS-FACTORIAL HepG2 Assay for human Interferon Regulatory Factor 1 (IRF1) binding to an Interferon-Stimulated Response Element (ISRE) (AID 2282948); conditions: HepG2 ISRE cis-reporter (Attagene), mRNA transcription readout; actives raise or lower the signal
Method in brief: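 Endogenous transcription factor activity read as reporter transcript abundance via RT-PCR and capillary electrophoresis. HepG2 cells transiently transfected, 24 h chemical exposure. Gain or loss fitted against DMSO baseline.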

[4] = ATG_M_32_CIS: Attagene CIS-FACTORIAL HepG2 Assay for M32 Transcription Factor (Internal Marker) (AID 2282949); conditions: HepG2 Attagene cis-factorial M32 reporter, mRNA; actives raise or lower the signal;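 note: background control marker of the multiplexed CIS panel rather than a real target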
Method in brief: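 Using DMSO as baseline, bidirectional curve fits were applied to reporter mRNA signals. These came from transiently transfected HepG2 cells exposed for 24 h, with RNA analysed by RT-PCR, FAM primer extension, HpaI digestion and CE.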

[5] = target: Hypoxia-inducible factor 1-alpha (Homo sapiens) (UniProt Q16665); assay: ATG_HIF1a_CIS: Attagene CIS-FACTORIAL HepG2 Assay for human Hypoxia Inducible Factor 1 (HIF1A) (AID 2282951); conditions: HepG2 Attagene cis-factorial HIF1a reporter transcription; actives raise or lower the signal
Method in brief: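 Cis-element reporter constructs were transiently transfected into HepG2 cells, which were treated for 24 h; reporter RNA was reverse-transcribed, amplified, labelled and resolved by capillary electrophoresis.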

[6] = target: Hepatocyte nuclear factor 6 (Homo sapiens) (UniProt Q9UBC0); assay: ATG_HNF6_CIS: Attagene CIS-FACTORIAL HepG2 Assay for human Hepatocyte Nuclear Factor 6 (HNF6) (AID 2282952); conditions: HepG2 Attagene cis-factorial HNF6 reporter transcription; actives raise or lower the signal
Method in brief: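 Using cis-element reporters in HepG2 liver cells, the assay tracks endogenous factor-driven transcription 24 h post-dosing. Signal comes from 6-FAM-labelled, HpaI-digested RT-PCR fragments, with gain or loss scored against DMSO.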

[7] = target: Heat shock factor protein 1 (Homo sapiens) (UniProt Q00613); assay: ATG_HSE_CIS: Attagene CIS-FACTORIAL HepG2 Assay for human Heat Shock Transcription Factor 1 (HSE) (AID 2282953); conditions: HepG2 HSE cis-reporter, Attagene RNA transcription; actives raise or lower the signal
Method in brief: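 Endogenous transcription factor activity captured via cis-promoter reporter units transfected into HepG2; treatment lasted 24 h. Fluorescence intensity of reporter fragments analysed with bidirectional curve fitting, DMSO baseline.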

[8] = ATG_MRE_CIS: Attagene CIS-FACTORIAL HepG2 Assay for human Metal Responsive Element (MRE) (AID 2282954); conditions: HepG2 MRE cis-reporter transcription, Attagene multiplex; actives raise or lower the signal
Method in brief: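 Multiplexed cis-reporter assay in human HepG2 liver cells, 24 h incubation with test chemical. Reporter transcripts measured by RT-PCR and capillary electrophoresis; values from bidirectional curve fitting versus DMSO.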

[9] = ATG_PBREM_CIS: Attagene CIS-FACTORIAL HepG2 Assay for human Phenobarbital-responsive Enhancer Module (PBREM) (AID 2282955); conditions: HepG2 PBREM cis-reporter, Attagene multiplexed transcription; actives raise or lower the signal
Method in brief: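 Multiplexed cis-reporter readout in human hepatoma HepG2 cells; PBREM-regulated transcript quantified after 24 h exposure by fluorescent RT-PCR fragment analysis. Signal changes up or down fitted relative to DMSO.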

[10] = target: Paired box protein Pax-6 (Homo sapiens) (UniProt P26367); assay: ATG_Pax6_CIS: Attagene CIS-FACTORIAL HepG2 Assay for human Paired Box 6 (PAX6) (AID 2282956); conditions: HepG2 CIS-FACTORIAL PAX6 reporter transcription, RNA readout; actives raise or lower the signal
Method in brief: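 Read-out is reporter transcript level, measured by RT-PCR with fluorescent primer extension and capillary electrophoresis after 24 h dosing of transfected HepG2 cells. Activity in either direction fitted relative to DMSO control.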

[11] = ATG_PXRE_CIS: Attagene CIS-FACTORIAL HepG2 Assay for human Pregnane X Receptor Element (PXRE) (AID 2282957); conditions: HepG2 Attagene CIS-FACTORIAL PXRE reporter, mRNA; actives raise or lower the signal
Method in brief: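 Using HepG2 transfected with multiple reporter transcription units, endogenous factor-driven transcription was scored as reporter mRNA after 24 h exposure.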

[12] = ATG_PPRE_CIS: Attagene CIS-FACTORIAL HepG2 Assay for human Peroxisome Proliferator-activated Response Element (PPRE) (AID 2282958); conditions: HepG2 PPRE cis-element reporter, Attagene transcription factor profiling; actives raise or lower the signal
Method in brief: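 DMSO served as negative control and baseline for bidirectional curve fitting. Signal came from PPRE-regulated reporter mRNA in HepG2 cells, measured 24 h post-dosing by RT-PCR, 6-FAM primer extension and capillary electrophoresis.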

[13] = ATG_Sox_CIS: Attagene CIS-FACTORIAL HepG2 Assay for human SRY-box transcription factor (SOX) (AID 2282960); conditions: HepG2 Attagene cis-factorial SOX reporter, mRNA; actives raise or lower the signal
Method in brief: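 Fluorescence-labelled cDNA fragments from reporter transcripts, sized by CE, give the signal. Cells: HepG2, transiently transfected with cis-regulated reporter units. Exposure 24 h; DMSO negative control; bidirectional curve fitting.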

[14] = ATG_SREBP_CIS: Attagene CIS-FACTORIAL HepG2 Assay for human Sterol Regulatory Element Binding (SREBP) (AID 2282962); conditions: HepG2 Attagene cis-factorial SREBP reporter, mRNA; actives raise or lower the signal
Method in brief: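 Endogenous SREBP activity read as cis-element-driven reporter transcript in transiently transfected HepG2, 24 h post-dosing; quantified via RT-PCR plus capillary electrophoresis of fluorescent fragments. Gain or loss of signal fitted relative to DMSO baseline.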

[15] = ATG_TA_CIS: Attagene CIS-FACTORIAL HepG2 Assay for human TA Basal Promoter (AID 2282964); conditions: HepG2 Attagene CIS-factorial TA basal promoter reporter; actives raise or lower the signal
Method in brief: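 Fluorescence from labelled RT-PCR reporter fragments, separated by capillary electrophoresis, gives the signal. Cells: HepG2 transiently carrying multiple reporter units, 24 h chemical dosing. Gain or loss relative to DMSO.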

[16] = ATG_M_06_CIS: Attagene CIS-FACTORIAL HepG2 Assay for M06 Transcription Factor (Internal Marker) (AID 2282950); conditions: HepG2 Attagene CIS-FACTORIAL M06 internal marker reporter; actives raise or lower the signal
Method in brief: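 HepG2 liver cells, 24 h exposure. Reporter transcripts from transfected cis-element constructs quantified by RT-PCR/capillary electrophoresis fluorescence. Bidirectional curve fit against DMSO.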

[17] = ATG_RORE_CIS: Attagene CIS-FACTORIAL HepG2 Assay for human RAR-related Orphan Receptor Element (RORE) (AID 2282959); conditions: HepG2 Attagene cis-factorial RORE reporter, mRNA; actives raise or lower the signal
Method in brief: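 Transfect HepG2 with MRTUs; treat 24 h; extract RNA; RT with oligo(dT); PCR with reporter-specific primers; 6-FAM primer extension; HpaI digest 2 h at 37 C; capillary electrophoresis. Fit vs DMSO, bidirectional.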

[18] = target: Transcription factor Sp1 (Homo sapiens) (UniProt P08047); assay: ATG_Sp1_CIS: Attagene CIS-FACTORIAL HepG2 Assay for human Specificity Protein 1 (Sp1) (AID 2282961); conditions: HepG2 Sp1 cis-reporter transcription, actives raise or lower the signal
Method in brief: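 Chemicals are dosed onto HepG2 cells transfected with multiple cis-promoter reporter constructs, and after 24 h reporter RNA is reverse-transcribed, PCR-amplified and resolved by capillary electrophoresis for fluorescence quantitation; activity is scored up or down against DMSO.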

[19] = target: Signal transducer and activator of transcription 3 (Homo sapiens) (UniProt P40763); assay: ATG_STAT3_CIS: Attagene CIS-FACTORIAL HepG2 Assay for human Signal Transducer and Activator of Transcription 3 (STAT3) (AID 2282963); conditions: HepG2, Attagene cis-factorial STAT3 reporter transcription; actives raise or lower the signal
Method in brief: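 Cis-factorial format: endogenous transcription factors in HepG2 drive transfected reporter units. After 24 h treatment, reporter RNA was reverse-transcribed, amplified, FAM-labelled and HpaI-digested before CE analysis; activity scored in both directions against DMSO.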

Measured: AC50

Sequence of Transcription factor Sp1 (Homo sapiens) (P08047 whole entry, looked up): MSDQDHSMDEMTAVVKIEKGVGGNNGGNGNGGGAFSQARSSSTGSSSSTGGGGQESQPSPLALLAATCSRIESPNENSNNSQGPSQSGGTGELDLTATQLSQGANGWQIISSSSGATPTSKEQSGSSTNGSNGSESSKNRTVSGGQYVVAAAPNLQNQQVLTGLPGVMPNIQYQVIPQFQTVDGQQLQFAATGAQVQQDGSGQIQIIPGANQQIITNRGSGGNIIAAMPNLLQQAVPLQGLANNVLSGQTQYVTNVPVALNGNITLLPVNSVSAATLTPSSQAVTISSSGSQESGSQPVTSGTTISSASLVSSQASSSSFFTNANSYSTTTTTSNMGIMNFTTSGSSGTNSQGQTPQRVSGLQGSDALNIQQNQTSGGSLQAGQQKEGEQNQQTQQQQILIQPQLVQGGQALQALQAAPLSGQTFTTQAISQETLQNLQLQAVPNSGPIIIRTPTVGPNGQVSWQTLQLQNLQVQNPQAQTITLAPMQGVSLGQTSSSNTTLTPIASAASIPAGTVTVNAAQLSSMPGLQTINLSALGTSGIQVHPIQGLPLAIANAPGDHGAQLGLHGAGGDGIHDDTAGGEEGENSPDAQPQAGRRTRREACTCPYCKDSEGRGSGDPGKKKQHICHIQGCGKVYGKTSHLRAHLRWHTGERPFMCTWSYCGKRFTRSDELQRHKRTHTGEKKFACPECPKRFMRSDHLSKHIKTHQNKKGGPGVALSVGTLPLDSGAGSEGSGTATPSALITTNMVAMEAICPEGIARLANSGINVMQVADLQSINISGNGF
Sequence of Hepatocyte nuclear factor 6 (Homo sapiens) (Q9UBC0 whole entry, looked up, the tested form may be a part): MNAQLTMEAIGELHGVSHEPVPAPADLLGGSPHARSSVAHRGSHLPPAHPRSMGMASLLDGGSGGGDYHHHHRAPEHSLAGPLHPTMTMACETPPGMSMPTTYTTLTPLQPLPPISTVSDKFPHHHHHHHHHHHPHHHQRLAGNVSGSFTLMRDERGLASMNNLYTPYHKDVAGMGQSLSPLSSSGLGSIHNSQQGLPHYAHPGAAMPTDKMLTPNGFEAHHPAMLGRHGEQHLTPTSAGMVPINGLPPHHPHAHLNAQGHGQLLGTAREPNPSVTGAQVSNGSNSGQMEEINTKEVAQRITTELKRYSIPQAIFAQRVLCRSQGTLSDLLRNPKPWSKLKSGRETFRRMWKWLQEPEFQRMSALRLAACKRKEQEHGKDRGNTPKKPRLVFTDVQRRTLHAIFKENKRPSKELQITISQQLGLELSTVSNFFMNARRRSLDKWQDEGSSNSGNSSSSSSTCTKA
Sequence of Hypoxia-inducible factor 1-alpha (Homo sapiens) (Q16665 whole entry, looked up): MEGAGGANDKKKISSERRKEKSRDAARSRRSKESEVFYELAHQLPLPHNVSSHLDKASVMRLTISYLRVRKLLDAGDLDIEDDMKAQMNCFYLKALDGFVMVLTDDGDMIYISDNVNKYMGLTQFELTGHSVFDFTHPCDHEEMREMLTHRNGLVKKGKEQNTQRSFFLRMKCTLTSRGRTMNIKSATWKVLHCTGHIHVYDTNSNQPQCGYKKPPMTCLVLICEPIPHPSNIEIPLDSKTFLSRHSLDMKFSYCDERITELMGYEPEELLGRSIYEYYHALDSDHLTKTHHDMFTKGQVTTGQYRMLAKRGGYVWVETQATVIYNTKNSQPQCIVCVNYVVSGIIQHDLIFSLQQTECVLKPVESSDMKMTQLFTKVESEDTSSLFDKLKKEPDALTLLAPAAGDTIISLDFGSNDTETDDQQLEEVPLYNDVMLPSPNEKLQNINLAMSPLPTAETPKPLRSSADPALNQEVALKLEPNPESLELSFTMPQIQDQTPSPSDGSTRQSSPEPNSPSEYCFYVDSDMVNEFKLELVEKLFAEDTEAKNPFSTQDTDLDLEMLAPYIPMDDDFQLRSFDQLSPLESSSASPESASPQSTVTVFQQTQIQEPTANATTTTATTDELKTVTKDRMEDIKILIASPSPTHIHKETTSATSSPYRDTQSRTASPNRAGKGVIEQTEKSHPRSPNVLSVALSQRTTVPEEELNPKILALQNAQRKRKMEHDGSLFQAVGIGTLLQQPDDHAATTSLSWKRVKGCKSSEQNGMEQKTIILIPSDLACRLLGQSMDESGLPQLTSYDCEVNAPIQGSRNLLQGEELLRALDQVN
Sequence of Paired box protein Pax-6 (Homo sapiens) (P26367 whole entry, looked up): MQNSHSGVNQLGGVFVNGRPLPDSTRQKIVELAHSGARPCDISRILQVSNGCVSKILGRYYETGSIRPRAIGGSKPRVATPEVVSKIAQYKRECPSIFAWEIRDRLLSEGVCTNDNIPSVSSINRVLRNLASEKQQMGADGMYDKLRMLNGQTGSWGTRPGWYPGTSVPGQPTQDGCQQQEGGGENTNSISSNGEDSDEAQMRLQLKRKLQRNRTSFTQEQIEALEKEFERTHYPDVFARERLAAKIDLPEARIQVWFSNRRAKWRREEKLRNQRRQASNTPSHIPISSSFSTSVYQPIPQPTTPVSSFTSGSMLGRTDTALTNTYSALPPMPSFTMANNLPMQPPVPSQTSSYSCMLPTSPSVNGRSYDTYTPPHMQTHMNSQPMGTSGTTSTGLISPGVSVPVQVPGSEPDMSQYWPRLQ
Sequence of Heat shock factor protein 1 (Homo sapiens) (Q00613 whole entry, looked up, the tested form may be a part): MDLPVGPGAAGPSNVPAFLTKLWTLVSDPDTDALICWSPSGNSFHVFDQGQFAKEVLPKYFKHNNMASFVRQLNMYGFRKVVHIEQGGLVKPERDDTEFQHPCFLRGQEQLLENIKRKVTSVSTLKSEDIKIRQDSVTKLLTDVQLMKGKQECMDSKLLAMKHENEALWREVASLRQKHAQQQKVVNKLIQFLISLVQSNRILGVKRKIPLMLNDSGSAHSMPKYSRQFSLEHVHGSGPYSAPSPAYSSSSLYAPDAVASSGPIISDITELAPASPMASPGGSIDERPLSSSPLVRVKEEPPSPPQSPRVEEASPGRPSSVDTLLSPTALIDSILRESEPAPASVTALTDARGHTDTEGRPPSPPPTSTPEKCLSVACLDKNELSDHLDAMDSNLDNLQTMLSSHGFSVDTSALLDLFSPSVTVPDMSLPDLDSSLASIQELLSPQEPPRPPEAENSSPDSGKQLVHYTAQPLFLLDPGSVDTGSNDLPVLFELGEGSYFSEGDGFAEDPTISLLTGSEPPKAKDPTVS
Sequence of Signal transducer and activator of transcription 3 (Homo sapiens) (P40763 whole entry, looked up): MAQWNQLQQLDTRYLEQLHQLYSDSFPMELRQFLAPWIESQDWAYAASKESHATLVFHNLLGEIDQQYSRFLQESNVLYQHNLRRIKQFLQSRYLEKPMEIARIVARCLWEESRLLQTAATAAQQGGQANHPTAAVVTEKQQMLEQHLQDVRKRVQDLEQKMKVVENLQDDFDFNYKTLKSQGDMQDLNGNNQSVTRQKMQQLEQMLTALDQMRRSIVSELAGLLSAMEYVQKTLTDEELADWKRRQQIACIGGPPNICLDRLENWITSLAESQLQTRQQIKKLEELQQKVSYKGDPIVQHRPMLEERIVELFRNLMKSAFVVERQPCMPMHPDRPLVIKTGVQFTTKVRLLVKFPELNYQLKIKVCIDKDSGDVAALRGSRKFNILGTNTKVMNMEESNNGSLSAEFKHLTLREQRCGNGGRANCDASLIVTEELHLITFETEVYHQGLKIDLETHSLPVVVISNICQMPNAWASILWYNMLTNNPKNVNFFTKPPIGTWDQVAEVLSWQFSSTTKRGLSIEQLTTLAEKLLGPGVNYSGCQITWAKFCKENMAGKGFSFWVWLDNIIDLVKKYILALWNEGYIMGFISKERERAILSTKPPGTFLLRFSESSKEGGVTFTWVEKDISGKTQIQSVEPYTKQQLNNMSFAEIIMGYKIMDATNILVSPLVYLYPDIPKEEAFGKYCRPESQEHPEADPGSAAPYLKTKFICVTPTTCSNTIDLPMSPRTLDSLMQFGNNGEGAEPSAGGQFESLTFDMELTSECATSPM

CC(C)C(=O)OCC=Cc1ccccc1
active: [11] 16.4 µM
not listed: [16] | [17] | [18] | [19]
inactive: all other assays above

CCC(CC)CO
not listed: [2]
inactive: all other assays above

CC(C)=CC(=O)O
active: [11] 99.5 µM
not listed: [2]
inactive: all other assays above

Nc1cc([N+](=O)[O-])ccc1C(=O)O
active: [7] 75 µM | [8] 71 µM | [11] 64.5 µM
not listed: [2]
inactive: all other assays above

c1ccc(OCCOc2ccccc2)cc1
active: [5] 26.4 µM | [12] 0.0167 µM
not listed: [8] | [16] | [17] | [18]
inactive: all other assays above

CC(O)CNCC(C)O (stereo not given)
not listed: [2] | [19]
inactive: all other assays above

CC(C)(O)C(=O)c1ccc(OCCO)cc1
not listed: [6] | [8] | [9] | [13] | [16]
inactive: all other assays above

CCCCCCCCCCCCCC(=O)OCC
not listed: [8] | [16] | [18]
inactive: all other assays above

C[C@]12CC[C@@H]3c4ccc(O)cc4CC[C@H]3[C@@H]1CC[C@@H]2O
inactive: [1] | [2] | [3] | [4] | [16] | [7] | [9] | [10] | [11] | [12] | [17] | [13] | [14] | [19] | [15]
active: [11] 5.88 µM [middle of 4 runs] | [12] 27 µM | [14] 26.5 µM and 25.8 µM

c1coc(CNc2ncnc3nc[nH]c23)c1
active: [11] 44 µM
not listed: [16]
inactive: all other assays above

CC1COC(=O)O1 (stereo not given)
active: [11] 40.3 µM
not listed: [16]
inactive: all other assays above

CCCc1ccc(N)cc1
not listed: [2] | [19]
inactive: all other assays above

CCCCCCCC(=O)N(C)C
active: [11] 42.4 µM
not listed: [2] | [13]
inactive: all other assays above

CC1(C)CC(N)CC(C)(CN)C1 (stereo not given)
not listed: [9] | [16] | [19]
inactive: all other assays above

CCC(=O)OC(C)(C)C1CC=C(C)CC1 (stereo not given)
active: [11] 27.4 µM
not listed: [2]
inactive: all other assays above

CCCCCCOc1ccc(O)cc1
active: [7] 11.3 µM | [8] 47.7 µM | [10] 33.4 µM | [11] 5.85 µM | [15] 39.2 µM
not listed: [2] | [18]
inactive: all other assays above
